{
  "source": "PubChem BioAssay (NCATS)",
  "note": "Records with an inconclusive call do not appear. A call without a number means that no potency is given here. Calls of active or inactive are those of the source. Calls follow the shape of the dose curve; as a rule, active = well fitted inhibition curve with a large enough effect; inconclusive = small, poorly fitted or top-dose-only effect; inactive = flat fitted curve, though single readings scatter. Potency is read from the fitted curve at half-maximal effect.",
  "data": [
    {"test_system": "Zika virus NS2B-NS3 protease", "assay": "Primary screen GU AMC qHTS for Zika virus inhibitors (AID 1347154); also: nearly all actives have a fitted effect of over 70% in size", "conditions": "Zika NS2B-NS3 unlinked protease, AMC fluorogenic substrate; series mostly up to 54.1 µM", "in_short": "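Fluorogenic AMC-substrate cleavage by noncovalent NS2B-NS3 protease complex (25 nM, pH 8.0 Tris buffer with Tween 20) followed for 15 minutes at room temperature (~20% conversion). Percent inhibition from ex340/em450 signal change, fitted by 4-parameter Hill equation.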", "values": [
      {"smiles": "CC(CC(C#N)(c1ccccc1)c1ccccc1)N(C)C", "note": "(stereo not drawn)", "Potency": "inactive"},
      {"smiles": "N#Cc1nn(-c2c(Cl)cc(C(F)(F)F)cc2Cl)c(N)c1S(=O)C(F)(F)F", "note": "(stereo not drawn)", "Potency": "inactive"},
      {"smiles": "CN1C(=O)CN=C(c2ccccc2)c2cc([N+](=O)[O-])ccc21", "Potency": "inactive"},
      {"smiles": "C[C@]12CC[C@H]3[C@@H](CCC4=CC(=O)CC[C@@H]43)[C@@H]1CC[C@@H]2O", "Potency": "inactive"},
      {"smiles": "CCC1(c2ccccc2)CCC(=O)NC1=O", "note": "(stereo not drawn)", "Potency": "inactive"},
      {"smiles": "C=CCOC(Cn1ccnc1)c1ccc(Cl)cc1Cl", "note": "(stereo not drawn)", "Potency": "inactive"},
      {"smiles": "CC(Cc1ccc2c(c1)OCO2)NO", "note": "(stereo not drawn)", "Potency": "inactive"},
      {"smiles": "CCOC(=O)C1(c2ccccc2)CCN(CCc2ccc(N)cc2)CC1", "Potency": "inactive"},
      {"smiles": "O=C(CCCCl)c1ccc(F)cc1", "Potency": "inactive"},
      {"smiles": "C[C@]12CC[C@H]3[C@@H](CCC4=CC(=O)CC[C@@]43C)[C@@H]1CC[C@@H]2C(=O)O", "Potency": "inactive"},
      {"smiles": "COc1cc(CC(C)N)c(OC)cc1Br", "note": "(stereo not drawn)", "Potency": "inactive"},
      {"smiles": "C[C@@H]1O[C@@H](O[C@@H]2C=C3CC[C@@H]4[C@H](CC[C@]5(C)[C@@H](c6ccc(=O)oc6)CC[C@]45O)[C@@]3(C)CC2)[C@H](O)[C@H](O)[C@H]1O", "Potency": "inactive"},
      {"smiles": "CCN(CC)Cc1nccn1-c1ccc([N+](=O)[O-])cc1C(=O)c1ccccc1Cl", "Potency": "inactive"},
      {"smiles": "Cc1c(Cl)c(=O)oc2cc(OP(=O)(OCCCl)OCCCl)ccc12", "Potency": "14.4 µM (active)"},
      {"smiles": "C[N+]1(C)[C@@H]2CC[C@H]1CC(OC(=O)C(CO)c1ccccc1)C2", "note": "(stereo partly drawn)", "Potency": "inactive"},
      {"smiles": "CCC(=O)OC1(c2ccccc2)CCN(C)CC1", "Potency": "inactive"},
      {"smiles": "CNC(=O)NC(O)C(Cl)(Cl)Cl", "note": "(stereo not drawn)", "Potency": "inactive"},
      {"smiles": "O=C(O)Cc1ccccc1", "Potency": "inactive"}
    ]}
  ]
}
